# About 410 targets per protein were measured; listed, in parts, are those with the strongest signals and a random draw of the rest.
# What was measured:
# Test in all cases: glycan array binding signal (z-score within array); higher = stronger binding
# Conditions in all cases: glycan notation: IUPAC condensed, linker removed
# [1] = molecular target: Gal(b1-4)GlcNAc(b1-2)Man(a1-6)[GlcNAc(b1-2)Man(a1-3)]Man(b1-4)GlcNAc(b1-4)GlcNAc
# How it was run: (§1)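 From the Consortium for Functional Glycomics database, 3228 arrays were curated, keeping only those whose protein sequence was available. Binding is given as a within-array Z-score averaged across arrays sharing a protein sequence and across linkers. Negative Z-scores can be read as non-binding.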
# [2] = molecular target: Gal3S(b1-4)[Fuc(a1-3)]GlcNAc6S
# How it was run: as §1
# Gal6S(b1-4)Glc6S = molecular target: Gal6S(b1-4)Glc6S
# How it was run: as §1
# [3] = molecular target: GalNAc(a1-3)GalNAc(a1-3)Gal(a1-4)Gal(b1-4)GlcNAc
# How it was run: as §1
# [4] = molecular target: GalNAc(b1-3)Gal(a1-6)Gal(b1-4)Glc
# How it was run: as §1
# Glc(a1-6)Glc(a1-6)Glc = molecular target: Glc(a1-6)Glc(a1-6)Glc
# How it was run: as §1
# [5] = molecular target: GlcNAc(b1-2)Gal(b1-3)GalNAc
# How it was run: as §1
# [6] = molecular target: GlcNAc(b1-3)Gal(b1-4)GlcNAc(b1-2)Man(a1-3)[GlcNAc(b1-3)Gal(b1-4)GlcNAc(b1-2)Man(a1-6)]Man(b1-4)GlcNAc(b1-4)GlcNAc
# How it was run: as §1
# [7] = molecular target: GlcNAc(b1-3)[GlcNAc(b1-6)]Gal(b1-4)GlcNAc
# How it was run: as §1
# [8] = molecular target: GlcNAc(b1-3)[GlcNAc(b1-6)]GalNAc
# How it was run: as §1
# Kdn(a2-3)Gal(b1-3)GlcNAc = molecular target: Kdn(a2-3)Gal(b1-3)GlcNAc
# How it was run: as §1
# [9] = molecular target: Man(a1-2)Man(a1-2)Man(a1-3)[Man(a1-2)Man(a1-3)[Man(a1-2)Man(a1-6)]Man(a1-6)]Man(b1-4)GlcNAc(b1-4)GlcNAc
# How it was run: as §1
# [10] = molecular target: Man(a1-2)Man(a1-3)[Man(a1-2)Man(a1-6)]Man(a1-6)[Man(a1-2)Man(a1-2)Man(a1-3)]Man
# How it was run: as §1
# [11] = molecular target: Man(a1-3)[Man(a1-6)]Man(a1-6)[Man(a1-3)]Man
# How it was run: as §1
# [12] = molecular target: Neu5Ac(a2-3)Gal(b1-3)GlcNAc(b1-3)Gal(b1-4)GlcNAc
# How it was run: as §1
# [13] = molecular target: Neu5Ac(a2-3)Gal(b1-3)[Neu5Ac(a2-3)Gal(b1-4)]GlcNAc
# How it was run: as §1
# [14] = molecular target: Neu5Ac(a2-3)Gal(b1-4)GlcNAc(b1-2)Man(a1-3)[Neu5Ac(a2-6)Gal(b1-4)GlcNAc(b1-2)Man(a1-6)]Man(b1-4)GlcNAc(b1-4)GlcNAc
# How it was run: as §1
# [15] = molecular target: Neu5Ac(a2-3)Gal(b1-4)GlcNAc(b1-3)GalNAc
# How it was run: as §1
# [16] = molecular target: Neu5Ac(a2-3)Gal(b1-4)GlcNAc(b1-6)GalNAc
# How it was run: as §1
# [17] = molecular target: Neu5Ac(a2-6)Gal(b1-4)GlcNAc(b1-2)Man(a1-3)Man(b1-4)GlcNAc(b1-4)GlcNAc
# How it was run: as §1
# [18] = molecular target: Neu5Ac(a2-6)Gal(b1-4)GlcNAc(b1-2)Man(a1-3)[Man(a1-6)]Man(b1-4)GlcNAc(b1-4)GlcNAc
# How it was run: as §1
# [19] = molecular target: Neu5Ac(a2-6)Gal(b1-4)GlcNAc(b1-3)Gal(b1-4)GlcNAc(b1-6)[Gal(b1-3)]GalNAc
# How it was run: as §1
# [20] = molecular target: Neu5Ac(a2-6)Gal(b1-4)GlcNAc(b1-3)GalNAc
# How it was run: as §1
# [21] = molecular target: Neu5Ac(a2-8)Neu5Ac(a2-3)[GalNAc(b1-4)]Gal(b1-4)Glc
# How it was run: as §1
# [22] = molecular target: Neu5Ac9Ac(a2-6)Gal(b1-4)GlcNAc
# How it was run: as §1
# [23] = molecular target: Neu5Gc(a2-8)Neu5Gc(a2-3)Gal(b1-4)GlcNAc
# How it was run: as §1
# [24] = molecular target: Neu5Gc(b2-6)Gal(b1-4)GlcNAc
# How it was run: as §1
# [25] = molecular target: Fuc(a1-2)Gal(b1-3)GlcNAc6S
# How it was run: as §1
# [26] = molecular target: Fuc(a1-2)Gal(b1-3)[Fuc(a1-4)]GlcNAc(b1-3)[Fuc(a1-3)[Gal(b1-4)]GlcNAc(b1-6)]Gal(b1-4)Glc
# How it was run: as §1
# [27] = molecular target: Fuc(a1-2)Gal(b1-4)GlcNAc(b1-3)Gal(b1-4)GlcNAc(b1-2)Man(a1-3)[Fuc(a1-2)Gal(b1-4)GlcNAc(b1-3)Gal(b1-4)GlcNAc(b1-2)Man(a1-6)]Man(b1-4)GlcNAc(b1-4)GlcNAc
# How it was run: as §1
# [28] = molecular target: Fuc(a1-2)Gal(b1-4)[Fuc(a1-3)]GlcNAc
# How it was run: as §1
# [29] = molecular target: Fuc(a1-2)Gal6S(b1-3)GlcNAc
# How it was run: as §1
# [30] = molecular target: Fuc(a1-2)[Gal(a1-3)]Gal(b1-3)GlcNAc(b1-2)Man(a1-3)[Fuc(a1-2)[Gal(a1-3)]Gal(b1-3)GlcNAc(b1-2)Man(a1-6)]Man(b1-4)GlcNAc(b1-4)[Fuc(a1-6)]GlcNAc
# How it was run: as §1
# [31] = molecular target: Fuc(a1-2)[GalNAc(a1-3)]Gal(b1-4)[Fuc(a1-3)]GlcNAc(b1-3)GalNAc
# How it was run: as §1
# [32] = molecular target: Fuc(a1-2)[GalNAc(b1-3)]Gal
# How it was run: as §1
# [33] = molecular target: Fuc(a1-3)[Gal(b1-4)]GlcNAc(b1-2)Man
# How it was run: as §1
# [34] = molecular target: Fuc(a1-3)[GalNAc(b1-4)]GlcNAc
# How it was run: as §1
# [35] = molecular target: Fuc(a1-3)[GalNAc(b1-4)]GlcNAc6S
# How it was run: as §1
# Fuc(a1-4)GlcNAc = molecular target: Fuc(a1-4)GlcNAc
# How it was run: as §1
# [36] = molecular target: Gal(a1-3)Gal(b1-4)GlcNAc(b1-2)Man(a1-3)[Gal(a1-3)Gal(b1-4)GlcNAc(b1-2)Man(a1-6)]Man(b1-4)GlcNAc(b1-4)GlcNAc
# How it was run: as §1
# [37] = molecular target: Gal(a1-3)Gal(b1-4)[Fuc(a1-3)]GlcNAc(b1-2)Man(a1-3)[Gal(a1-3)Gal(b1-4)[Fuc(a1-3)]GlcNAc(b1-2)Man(a1-6)]Man(b1-4)GlcNAc(b1-4)GlcNAc
# How it was run: as §1
# Gal(a1-3)GalNAc = molecular target: Gal(a1-3)GalNAc
# How it was run: as §1
# [38] = molecular target: Gal(b1-3)GlcNAc(b1-3)Gal(b1-4)Glc
# How it was run: as §1
# [39] = molecular target: Gal(b1-3)GlcNAc(b1-3)Gal(b1-4)GlcNAc
# How it was run: as §1
# [40] = molecular target: Gal(b1-3)GlcNAc(b1-3)Gal(b1-4)GlcNAc(b1-2)[Gal(b1-3)GlcNAc(b1-3)Gal(b1-4)GlcNAc(b1-6)]Man(a1-6)[Gal(b1-3)GlcNAc(b1-3)Gal(b1-4)GlcNAc(b1-2)Man(a1-3)]Man(b1-4)GlcNAc(b1-4)[Fuc(a1-6)]GlcNAc
# How it was run: as §1
# [41] = molecular target: Gal(b1-3)[Fuc(a1-4)]GlcNAc(b1-6)GalNAc
# How it was run: as §1
# [42] = molecular target: Gal(b1-4)GlcNAc(b1-2)[Gal(b1-4)GlcNAc(b1-4)]Man(a1-3)[Gal(b1-4)GlcNAc(b1-2)[Gal(b1-4)GlcNAc(b1-6)]Man(a1-6)]Man(b1-4)GlcNAc(b1-4)GlcNAc
# How it was run: as §1
# [43] = molecular target: Gal(b1-4)GlcNAc(b1-3)Gal(b1-3)GlcNAc
# How it was run: as §1
# [44] = molecular target: Gal(b1-4)GlcNAc(b1-3)Gal(b1-4)Glc
# How it was run: as §1
# [45] = molecular target: Gal(b1-4)GlcNAc(b1-3)Gal(b1-4)GlcNAc(b1-3)Gal(b1-4)GlcNAc
# How it was run: as §1
# Gal3S(b1-3)GlcNAc = molecular target: Gal3S(b1-3)GlcNAc
# How it was run: as §1
# Gal3S(b1-4)GlcNAc = molecular target: Gal3S(b1-4)GlcNAc
# How it was run: as §1
# [46] = molecular target: Gal3S(b1-4)[Fuc(a1-3)]GlcNAc
# How it was run: as §1
# Gal4S(b1-4)GlcNAc = molecular target: Gal4S(b1-4)GlcNAc
# How it was run: as §1
# GalNAc(b1-4)GlcNAc = molecular target: GalNAc(b1-4)GlcNAc
# How it was run: as §1
# [47] = molecular target: GlcNAc(a1-4)Gal(b1-3)GlcNAc
# How it was run: as §1
# [48] = molecular target: GlcNAc(a1-6)Gal(b1-4)GlcNAc
# How it was run: as §1
binder,measurement,setting,value
"UEA-I (Ulex europaeus), P22972 (protein) SDDLSFKFKNFSQNGKDLSFQGDASVIETGVLQLNKVGNNLPDETGGIARYIAPIHIWNCNTGEVASFITSFSFFMETSANPKAATDGLTFFLAPPDSPLRRAGGYFGLFEDTKDNDSSYQTVAVEFDTIGSPVNFDDPGFPHIGIDVNRVKSINAERWNKRYGLNNVANVEIIYEASSKTLTASLTYPSDQTSISVTSIVDLKEILPEWVSVGFSGGTYIGRQATHEVLNWYFTSNLINTNS",glycan array binding signal (z-score),[1],-0.155
same,glycan array binding signal (z-score),[2],-0.212
same,glycan array binding signal (z-score),Gal6S(b1-4)Glc6S,-0.098
same,glycan array binding signal (z-score),[3],-0.179
same,glycan array binding signal (z-score),[4],-0.21
same,glycan array binding signal (z-score),Glc(a1-6)Glc(a1-6)Glc,-0.204
same,glycan array binding signal (z-score),[5],-0.195
same,glycan array binding signal (z-score),[6],-0.128
same,glycan array binding signal (z-score),[7],-0.266
same,glycan array binding signal (z-score),[8],-0.17
same,glycan array binding signal (z-score),Kdn(a2-3)Gal(b1-3)GlcNAc,-0.222
same,glycan array binding signal (z-score),[9],-0.378
same,glycan array binding signal (z-score),[10],-0.191
same,glycan array binding signal (z-score),[11],-0.125
same,glycan array binding signal (z-score),[12],-0.274
same,glycan array binding signal (z-score),[13],-0.122
same,glycan array binding signal (z-score),[14],-0.209
same,glycan array binding signal (z-score),[15],-0.22
same,glycan array binding signal (z-score),[16],-0.243
same,glycan array binding signal (z-score),[17],-0.227
same,glycan array binding signal (z-score),[18],-0.216
same,glycan array binding signal (z-score),[19],-0.032
same,glycan array binding signal (z-score),[20],-0.148
same,glycan array binding signal (z-score),[21],-0.259
same,glycan array binding signal (z-score),[22],-0.244
same,glycan array binding signal (z-score),[23],-0.238
same,glycan array binding signal (z-score),[24],-0.1
"EPL1 (Trichoderma atroviride), A0PCX2 (protein) MQLSNLFKLALFTAAVSADTVSYDTGYDDASRSLTVVSCSDGTNGLITRYHWQTQGQIPRFPYIGGAQAVAGWNSPNCGTCWKLTYSGKTIYVLAIDHTAAGFNIGLDAMNALTNGNAVALGRVSATASQVAVSNCGL",glycan array binding signal (z-score),[25],-0.466
same,glycan array binding signal (z-score),[26],-0.315
same,glycan array binding signal (z-score),[27],-0.05
same,glycan array binding signal (z-score),[28],0.212
same,glycan array binding signal (z-score),[29],-0.249
same,glycan array binding signal (z-score),[30],0.105
same,glycan array binding signal (z-score),[31],21.1
same,glycan array binding signal (z-score),[32],-0.54
same,glycan array binding signal (z-score),[33],0.185
same,glycan array binding signal (z-score),[34],0.203
same,glycan array binding signal (z-score),[35],-0.245
same,glycan array binding signal (z-score),Fuc(a1-4)GlcNAc,3.1
same,glycan array binding signal (z-score),[36],0.847
same,glycan array binding signal (z-score),[37],0.929
same,glycan array binding signal (z-score),Gal(a1-3)GalNAc,-0.034
same,glycan array binding signal (z-score),[38],1.82
same,glycan array binding signal (z-score),[39],-0.163
same,glycan array binding signal (z-score),[40],0.678
same,glycan array binding signal (z-score),[41],-0.249
same,glycan array binding signal (z-score),[42],0.128
same,glycan array binding signal (z-score),[43],-0.08
same,glycan array binding signal (z-score),[44],-0.362
same,glycan array binding signal (z-score),[45],0.071
same,glycan array binding signal (z-score),Gal3S(b1-3)GlcNAc,0.668
same,glycan array binding signal (z-score),Gal3S(b1-4)GlcNAc,0.311
same,glycan array binding signal (z-score),[46],-0.154
same,glycan array binding signal (z-score),Gal4S(b1-4)GlcNAc,0.422
same,glycan array binding signal (z-score),GalNAc(b1-4)GlcNAc,1.34
same,glycan array binding signal (z-score),[47],0.056
same,glycan array binding signal (z-score),[48],-0.234
